Test results reported in PubChem BioAssay AID1159580 (chemical genetic matrix, 2015).
About 2,000 (36%) of roughly 5,500 compounds were called active. About 18% were inconclusive and are not listed. Cut-off read from the data, not from the text of the source: active = normalized growth mostly below about 0.91 (no sharp cut-off); inconclusive = no clear call, values can overlap the other calls; inactive = mostly above about 0.92. This is one part of the list.

Experiment: chemical genetic growth profiling, strain panel (AID 1159580);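 note: tested at 20 µM; growth read once vehicle control cultures reached saturation at 30 °C; 1 = growth at the plate median or of vehicle wells; lower values mean less growth of the strain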
Conditions: S. cerevisiae deletion strains, growth OD

Measured: normalized growth

C#CCn1c(=O)c2c(ncn2C)n(C)c1=O
inactive: locus YAL013W, strain DEP1, active compounds read low 0.982 | locus YAL040C, strain CLN3, active compounds read low 1.01 | locus YCL061C, strain MRC1 (second series), active compounds read low 1.01 | locus YDR150W, strain NUM1, active compounds read low 0.999 | locus YDR363W, strain ESC2, active compounds read low 0.989 | locus YER002W, strain NOP16, active compounds read low 0.997 | locus YGR078C, strain PAC10, active compounds read low 1.01 | locus YGR229C, strain SMI1, active compounds read low 1.03 | locus YJR075W, strain HOC1, active compounds read low 0.994 | locus YMR263W, strain SAP30, active compounds read low 0.995 | locus YMR307W, strain GAS1, active compounds read low 1.01 | locus YNL175C, strain NOP13, active compounds read low 0.998 | locus YNL197C, strain WHI3, active compounds read low 0.977 | locus YNL224C, strain SQS1, active compounds read low 1.01 | locus YNL322C, strain KRE1, active compounds read low 0.987 | locus YOR083W, strain WHI5 (second series), active compounds read low 0.965 | locus YPL241C, strain CIN2, active compounds read low 1
